The source of these data is PubChem BioAssay AID818 (SRMLSC, 2007).

As usually defined, the viability is a read-out of living cells in per cent, often relative to untreated cells.

Among all 140,000 compounds or so, about 2,100 (1.5%) were called active. This is one part of a sample in which actives are shown more often than they occur.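 Rule for the calls: active = viability at or under a set limit, the compound median less 4 SD (cut at about 6% in these data); inactive = the rest.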

The nature of this test: primary screen for suppressors of beta-catenin knockout HCT116 cell growth, colon tumor, human (AID 818).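 Note: 0% = Hyamine 1622 control at 20 µM and 100% = untreated cell control.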 The settings on record: CellTiter-Glo, 60 h, at 10 µM, hits give low values. Background: Cellular ATP, detected with luciferase, serves as a proxy for viable cell number.
As to `COc1ccc(C2Nc3ccccc3C(=O)N2c2ccc(F)cc2)cc1Cn1nnc2ccccc21` (stereo not given), the viability was 69.3% (inactive).
The same measure for `COc1ccc(/C=C/C(=O)c2cc(Br)ccc(=O)c2O)cc1`: 11.3% (inactive).
As to `COc1ccccc1N1CCN(C(=O)C(=O)N/N=C/c2ccccc2F)CC1`, the viability was 104% (inactive).
The figure for `COc1cc(NC(=O)Nc2ccc(C)cc2)cc([N+](=O)[O-])c1` is 86.1% (inactive).
On to `Cc1cccc(-n2c(C)cc(/C=N\NC(=O)c3cccs3)c2C)c1`, for which the viability was 60.6% (inactive).
Turning to `COC(=O)c1cc(NC(=O)Cc2ccccc2[N+](=O)[O-])ccc1Cl`, the viability was 80.7% (inactive).
For `Cc1ccc(-c2nnc(-c3ccc(NC(=O)c4cccs4)cc3)o2)cc1`, the viability was 2.05% (active).
The same measure for `O=C(Cc1ccc(Cl)c(Cl)c1)Nc1ccc(SC(F)F)cc1`: 35.8% (inactive).
The figure for `O=C1OC(c2ccc(Cl)cc2)=N/C1=C\c1cccnc1` is 95.6% (inactive); for `CC(=O)Nc1cccc(/C(C)=N/NC(=O)c2c(-c3ccccc3Cl)noc2C)c1` it is 54.6% (inactive).
The figure for `COc1ccc(C)cc1Nc1nc(-c2c(C)[nH]c3ccccc23)cs1` is 89.8% (inactive).
With `CCC(CC)C(=O)N1CC(=O)Nc2ccc(Br)cc2C1c1ccccc1` (stereo not given), the viability is 80.3% (inactive).
In the case of `O=[N+]([O-])c1ccc(C=Nc2ccc(Cl)cc2Cl)s1`, the viability was 3.51% (active).
As for `CCOc1ccc2nc(NC(=O)c3cc([N+](=O)[O-])ccc3N3CCOCC3)sc2c1`, the viability was 39.5% (inactive).
The figure for `N=c1c2c(-c3ccccc3)c(-c3ccccc3)n(Cc3ccccc3)c2ncn1CCCO` is 1.54% (active).
The figure for `O=C(CSc1nc2ccccc2[nH]1)N/N=C/C=C\c1ccccc1[N+](=O)[O-]` is 57.4% (inactive); for `COc1cccc(-n2c(SCC(=O)c3c[nH]c4ccccc34)nc3ccccc3c2=O)c1` it is 73.3% (inactive); for `COc1ccc(/C(C)=N/NC(=O)CCC(=O)Nc2ccc(Cl)cc2Cl)c(OC)c1` it is 91.2% (inactive).
The figure for `C=CCn1c(CCNC(=O)c2cccs2)n[nH]c1=S` is 99.3% (inactive).
With `Cc1ccc(SCCC(=O)NC(C(C)C)C(C)C)cc1`, the viability is 89.2% (inactive).
Turning to `Cc1coc2c(O)cc3c(c12)OC1(N2CCCCC2)C(=O)NCCCC31` (stereo not given), the viability was 2.34% (active).
`O=C(COC(=O)Cc1ccc(Br)cc1)Nc1c(F)c(F)c(F)c(F)c1F`: the viability was 94.5% (inactive).
The same measure for `C/C(=N\Nc1ccc([N+](=O)[O-])cc1)c1ccc(-n2nncc2C(C)(C)C)cc1`: 97.1% (inactive).
On to `O=C(c1ccc(S(=O)(=O)c2ccccc2)cc1)N1CCCCCC1`, for which the viability was 93.2% (inactive).
The same measure for `Cc1cc(C)c(C#N)c(SCC(=O)NN2CC(=O)N(c3ccccc3F)CC2=O)n1`: 99.8% (inactive); for `Cc1cccc(NC(=O)Cn2c(=O)n(Cc3ccccc3)c(=O)c3c(C)c(C)sc32)c1`: 77% (inactive); for `COc1ccccc1/C=N\Nc1cc(C)nc(-n2nc(C)cc2C)n1`: 3.9% (active).
With `O=C(NCc1ccc2c(c1)OCO2)c1ccc2c(c1)C(=O)N(CC1CCCO1)C2=O` (stereo not given), the viability is 1.74% (active).
The same measure for `Oc1ccc(Cl)cc1/C=N/c1nc2ccccc2[nH]1`: 89.3% (inactive); for `CCOC(=O)c1ccccc1NS(=O)(=O)c1ccc(OC)cc1`: 17.6% (inactive).
Regarding `Cn1cc([N+](=O)[O-])c(C(=O)Nc2cnn(Cc3ccc(F)cc3)c2)n1`, the viability was 8.14% (inactive).
The figure for `COc1ccc(C2=NN(C(=O)c3cccnc3)C(c3ccccc3)C2)cc1` (stereo not given) is 100% (inactive).
Take `S=C(NCc1ccc(Cl)cc1)NC12CC3CC(CC(C3)C1)C2`: the viability is 3.01% (active).
The figure for `CC(C)C(=O)Nc1cccc(NC(=O)c2ccc([N+](=O)[O-])cc2Cl)c1` is 96% (inactive); for `COC(=O)C1NN=C(C(=O)c2ccc(Br)cc2)C1c1cccc(Br)c1` (stereo not given) it is 96.8% (inactive).
Consider `CCOc1cc(N2CCOCC2)c(OCC)cc1NC(=O)COC(=O)[C@H](Cc1c[nH]c2ccccc12)NC(C)=O`, for which the viability is 87.2% (inactive).
The same measure for `CSc1nc(-c2ccccc2)nc(C(Cl)Cl)n1`: 3.63% (active).
The same measure for `Cc1cc(C)cc(C(=O)NC(=S)Nc2ccc3[nH]c(=O)[nH]c3c2)c1`: 95.8% (inactive); for `Cc1ccc(S(=O)(=O)NCCSc2ccccc2)cc1[N+](=O)[O-]`: 104% (inactive).
The same measure for `Cc1ccc(-n2[nH]c(C)c(/C=N/NC(=O)c3cccc([N+](=O)[O-])c3)c2=O)cc1C`: 3.51% (active); for `Cc1cc(C(C)(C)C)cc(C)c1N`: 100% (inactive); for `CN1CCN(CC(=O)Nc2sc3c(c2C#N)CCC(C(C)(C)C)C3)CC1` (stereo not given): 3.32% (active).
Take `CCC(C)NCCOCCOc1ccc(Br)cc1C` (stereo not given): the viability was 70.2% (inactive).
The figure for `COc1cc2c(cc1OC)C(Nc1ccc(S(N)(=O)=O)cc1)=NC(C)(C)C2` is 101% (inactive); for `CCn1c(SCc2ccc(C)cc2)nnc1-c1nn(-c2ccccc2)ccc1=O` it is 103% (inactive).
Take `O=C(c1cccc2ccccc12)N1CCN(c2ccccc2F)CC1`: the viability is 83.3% (inactive).
As to `N#Cc1c(N)n(CCOC(=O)c2ccc(Cl)cc2)c2nc3ccccc3nc12`, the viability was 84.2% (inactive).
On to `CCCCOc1ccc(C(=O)NN2CCN(C)CC2)cc1`, for which the viability is 87.1% (inactive).
Regarding `CCCCN(CC)C(=O)c1ccccc1Oc1ccccc1`, the viability is 85.8% (inactive).
On to `CCOc1ccc(NC(=O)CCC(=O)N/N=C/c2ccc([N+](=O)[O-])s2)cc1`, for which the viability is 5.45% (active).
Turning to `O=[N+]([O-])c1c(NCCO)cc(Sc2nc3ccccc3s2)c2nonc12`, the viability is 1.67% (active).
The figure for `Cn1cc(/C=C/c2nc3ccccc3c(=O)n2-c2cccc([N+](=O)[O-])c2)c2ccccc21` is 66.3% (inactive).
For `CC1=C(C)CC(C(=O)NNC(=O)c2csc3c2CCC(C(C)(C)C)C3)C(C(=O)O)C1` (stereo not given), the viability is 95.9% (inactive).
The figure for `CC1=C(C)CC(C(=O)NNC(=O)c2ccccc2O)C(C(=O)O)C1` (stereo not given) is 5.74% (active); for `Cc1ccc(-n2c(SCC(=O)N/N=C/C=C/c3ccccc3[N+](=O)[O-])nc3ccccc3c2=O)cc1` it is 83.5% (inactive).
The same measure for `COc1ccc(NC(C(=O)Nc2cccc(C(C)=O)c2)c2ccccc2)cc1` (stereo not given): 84.6% (inactive); for `COc1cccc(/C=N\NC(=O)C2=NNC(=O)C2C)c1O` (stereo not given): 45.9% (inactive).
In the case of `Cc1cccc(N2C(=O)SC(SC(=Nc3ccccc3)Nc3ccccc3)C2=O)c1` (stereo not given), the viability was 82.6% (inactive).
For the compound `COc1ccc(NC(=S)N2CCCC(CO)C2)c(OC)c1` (stereo not given), the viability was 100% (inactive).
With `Cc1ccc(/C=N\n2c(-c3ccccc3)n[nH]c2=S)s1`, the viability is 94.7% (inactive).
The figure for `Cc1csc(NC(=S)Nc2cccc(Cl)c2)n1` is 26.5% (inactive).
Turning to `CC(=O)N1CCN(c2cccc(C)c2C)CC1`, the viability is 99.9% (inactive).
Turning to `Cc1csc(NC(=O)NC2(C(F)(F)F)Oc3ccccc3O2)n1`, the viability was 5.7% (active).
`CCC(C)(C(=O)Nc1ccccc1C)N(C(=O)CNC(C)=O)c1ccc(C)cc1` (stereo not given): the viability was 92.2% (inactive).
The figure for `CC(=O)Nc1ccc(S(=O)(=O)NCC(=O)OCc2cc(=O)oc3ccc4ccccc4c23)cc1` is 83.8% (inactive); for `O=C(Nc1cccc(F)c1)c1coc(=O)c(Br)c1` it is 45% (inactive); for `CCC(C)N1C(=O)S/C(=C/c2ccc(Sc3nc4ccccc4[nH]3)o2)C1=O` (stereo not given) it is 4.08% (active).
The same measure for `O=C(NC(=S)Nc1ccc2oc(=O)ccc2c1)c1ccc(-c2cccc(Cl)c2Cl)o1`: 101% (inactive); for `CC(=O)Nc1ccc(NC(=O)C(C)OC(=O)c2ccccc2C(=O)c2ccc(Cl)c([N+](=O)[O-])c2)cc1` (stereo not given): 8.71% (inactive); for `S=C(NCc1ccc(Cl)cc1)NC1CCCCC1`: 66% (inactive).
On to `CC(=O)COc1ccc2c(-c3ccccc3)cc(=O)oc2c1`, for which the viability is 95.5% (inactive).
With `Fc1ccc2[nH]c3c(N4CCSCC4)ncnc3c2c1`, the viability is 5.04% (active).
With `Cc1ccc(S(=O)(=O)N(Cc2ccc(Cl)cc2)c2ccccc2C(=O)NCc2cccnc2)cc1`, the viability is 81.5% (inactive).
In the case of `N=c1c2c(-c3ccccc3)c(-c3ccccc3)oc2ncn1Cc1ccco1`, the viability is 59.7% (inactive).
The same measure for `COc1ccccc1N1CCN(Cc2nnnn2CCc2ccccc2)CC1`: 82.5% (inactive); for `CC(C)n1c(C(O)c2ccccc2)nc2ccccc21` (stereo not given): 110% (inactive).
For the compound `CCN(CC)S(=O)(=O)c1cccc(C(=O)Nc2ccccc2)c1`, the viability is 80.8% (inactive).
In the case of `COc1ccc(OC)c(C2C3=C(N=c4s/c(=C\c5cccc(O)c5)c(=O)n42)c2ccccc2CC3)c1` (stereo not given), the viability is 3.2% (active).
The same measure for `CCOc1ccc2nc(Nc3nc4ccc(NC(C)=O)cc4s3)sc2c1`: 74.6% (inactive); for `COC(C(=O)Nc1ccc(C(C)=O)cc1)c1ccccc1` (stereo not given): 85.5% (inactive); for `Cc1ccc(S(=O)(=O)c2ccc(Cl)cc2)cc1S(=O)(=O)NC(C(=O)O)C(C)C` (stereo not given): 97.6% (inactive).
The figure for `Cc1ccc(CCCOC(=O)C[N+]2(C)CCCC2)cc1` is 97% (inactive).
The figure for `C=CCNC(=O)/C=C/c1ccc(C(C)C)cc1` is 90.7% (inactive); for `CSc1nc2ccccc2cc1/C=C(\C#N)c1ccc(Cl)cc1Cl` it is 4.22% (active).
In the case of `Cn1cc([N+](=O)[O-])c(C(=O)Nc2ccc3c(c2)OCCO3)n1`, the viability is 5.15% (active).
The same measure for `CC(C)(C)SCCNC(=O)c1cccc([N+](=O)[O-])c1`: 97.8% (inactive); for `COc1cccc(NC(=S)NCc2ccco2)c1`: 96.7% (inactive); for `O=C1/C(=C\c2ccccc2Cl)SC(=S)N1CCC(=O)N1CCCc2ccccc21`: 4.79% (active).
The figure for `O=C1NC(=Nc2ccc(Cl)cc2)SC1Cc1cccc(Cl)c1Cl` (stereo not given) is 101% (inactive); for `CC1CCCC(NC(=O)COC(=O)[C@@H]2CC(O)CN2S(=O)(=O)c2ccc3c(c2)OCCO3)C1C` (stereo not given in full) it is 96.2% (inactive).
